Laboratory results published in PubChem BioAssay (NCATS).
Several values for one entry are separate records, joined by “and”; a condition that tells them apart may be missing. Equal values may be shown once. Records with an inconclusive call do not appear. Where a call stands in place of a potency, no number is given. Values without a mark were called inactive. Activity calls are given as the source filed them. Unless noted, calls follow the shape of the dose curve; as a rule, active = well fitted curve in the direction sought with a large enough effect; inconclusive = small, poorly fitted or top-dose-only effect, or another doubt; inactive = no such curve, though single readings can be large; an effect the other way counts as inactive or inconclusive.

Columns and labels:
[1] = qHTS assay for small molecule agonists of the antioxidant response element (ARE) signaling pathway measured by Nrf2-dependant transcriptional activity - cell viability counter screen (AID 720653; active = well fitted curve in the direction sought with a large enough effect in the repeat runs; an effect the other way counts as inactive or inconclusive); conditions: ARE-bla HepG2 viability, CellTiter-Glo ATP luminescence, 16 h; hits give low values
Outline: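 ARE-bla HepG2 cells treated with compounds for 16 h at 37C; this counter screen measures viability as intracellular ATP by CellTiter-Glo luminescence after 30 min at room temperature.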

[2] = qHTS Assay for Identifying Gametocytocidal Compounds (AID 743244);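 also: actives lower the fluorescent signal which means gametocytes are killed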; conditions: P. falciparum 3D7 stage III-V gametocytes, alamarBlue, 72 h; max response: hits give low values
Outline: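 P. falciparum 3D7 stage III–V gametocytes (20,000 cells/well) were exposed to compounds for 72 h at 37 °C, 5% CO2. AlamarBlue was then added for 24 h; decreased resorufin fluorescence (Ex 525/Em 598 nm) indicated loss of viability.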

[3] = qHTS assay for cell viability of HEK293 cells (AID 743288); conditions: ATP luminescence (CellTiter-Glo), 18 h; max response: hits give low values; also: nearly all actives have a fitted effect of over 50% in size
Outline: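 Parental HEK293 cells were seeded at 2,000 cells/well, rested at least 5 h at 37 C, then exposed to compounds in DMSO for 18 h at 37 C. Viability was read as ATP-dependent luciferase luminescence after 30 min at room temperature.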

[4] = qHTS assay for cell viability of the p53RE-bla HCT-116 cell line (AID 743292); conditions: p53RE-bla HCT-116 viability, ATP luminescence, 16 h; series mostly up to 95 µM; also: nearly all actives have a fitted effect of over 55% in size
Outline: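 Intracellular ATP of p53RE-bla HCT-116 cells measured by luciferase luminescence following 16 h compound incubation at 37 C; DMSO-only wells served as vehicle controls.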

[5] = qHTS assay to identify small molecule inhibitors of chordoma cells - UCH-1 (AID 1259355); conditions: UCH-1 chordoma viability, CellTiter-Glo, 48 h, combination, with auranofin plus four topoisomerase inhibitors; series mostly up to 46.1 µM; also: nearly all actives have a fitted effect of over 55% in size
Outline: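 Cells (800/well) were seeded and left overnight at 37 C, 5% CO2, then treated with drugs at 15 concentrations plus a combination mix of auranofin, camptothecin, doxorubicin, rubitecan and topotecan. Viability after 48hr was read by CellTiter-Glo luminescence.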

[6] = qHTS assay to identify small molecule inhibitors of chordoma cells - UCH-2 (AID 1259356); conditions: UCH-2 chordoma viability, CellTiter-Glo ATP luminescence, 48 h; series mostly up to 46.1 µM
[7] = P-glycoprotein substrates identified in KB-8-5-11 adenocarcinoma cell line, qHTS therapeutic library screen (AID 1346987); conditions: KB-8-5-11 (P-gp overexpressing) viability, CellTiter-Glo, 72 h; series mostly up to 44.5 µM; also: nearly all actives have a fitted effect of over 65% in size; also: potency is read from the fitted curve at half-maximal effect
Outline: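 KB-8-5-11, a colchicine-selected P-gp-overexpressing KB-3-1 subline, was grown without colchicine for the assay. Cells were seeded at 500 cells/well, dosed in concentration-response and incubated 72 h at 37 degree C, 5% CO2. Viability was read by CellTiter-Glo luminescence.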

SMILES | max response [1] | max response [2] | max response [3] | outcome [4] | Potency [5] | Potency [6] | Potency [7]
CC(C)CCCCCCc1ccc(O)cc1 | -6.03% | 9.95% | -15.7% | inactive | inactive | inactive | inactive
NC(N)=O | -1.96% | 2.55% | 0.964% | inactive | inactive | inactive | inactive
CC(C)O | 2% | 0.211% | -16.4% | inactive | inactive | inactive | inactive
CCCCC | -14.6% | 2.54% | -0.392% | inactive | inactive | inactive | inactive
CCOC(C)OCC | -4.14% | 16.8% | 7.3% | inactive | inactive | inactive | inactive
NC(=S)NS(=O)(=O)c1ccc(N)cc1 |  | 5.02% |  |  | inactive | inactive | inactive
CC/C=C\C/C=C\C/C=C\CCCCCCCC(=O)O | -3.01% | 13.1% | -4.87% | inactive | inactive | inactive | inactive
OB(O)O | -7.44% and 3.96% | 7.6% | -3.91% and 5.45% | inactive | inactive | inactive | inactive
C[Si](C)(C)O[Si](C)(C)C | -6.75% |  | -0.467% | inactive | inactive | inactive | inactive
NCCN | -3.91% | 20.9% | -4.96% | inactive | inactive | inactive | inactive
O=P(O)(O)O | -2% | -3.37% | -7.47% | inactive | inactive | inactive | inactive
Nc1ncnc2c1ncn2[C@H]1CC[C@@H](CO)O1 | -18.5% and 2.96% | -3.96% | -8.27% and 0.717% | inactive | inactive | inactive | inactive
CO[C@@H]1[C@H](OC(=O)/C=C/C=C/C=C/C=C/C(=O)O)CC[C@]2(CO2)[C@H]1[C@@]1(C)O[C@@H]1CC=C(C)C | 8.65% | -5.74% | -10.5% | inactive | inactive | inactive | inactive
Cc1ccccn1 |  | 2.7% |  |  | inactive | inactive | inactive
CCCCC(CC)COS(=O)(=O)O (stereo not given) | 8.31% |  | 8.79% | inactive | inactive | inactive | inactive
Cc1ccc(S(=O)(=O)O)cc1C | 12.7% | 1.6% | 0.0836% | inactive | inactive | inactive | inactive
CC(C)(C)CC(C)(C)c1ccc(OCCO)cc1 | -18% | 12.7% | -25.1% | inactive | inactive | inactive | 13 µM (active)
Nc1nccs1 | -16.1% | 1.76% | -5.55% | inactive | inactive | inactive | inactive
CO/N=C(/C(=O)N[C@@H]1C(=O)N2C(C(=O)O)=C(COC(N)=O)CS[C@H]12)c1ccco1 | 4.41% |  | 2.57% | inactive | inactive | inactive | inactive
O.O.O.O.O.O.O.O=S(=O)([O-])[O-].[Co+2] | -4.91% | 0.797% | 1.41% | inactive | inactive | inactive | inactive
CNC(=O)[C@H](Cc1c[nH]c2ccccc12)NC(=O)[C@@H](CC(=O)NO)CC(C)C |  | -3.58% |  |  | inactive | inactive | inactive
